# Assay results: PubChem BioAssay AID2275 (Broad Institute, 2010)
# About 190 (0.63%) of roughly 30,000 compounds were called active. For the sample, actives were picked, then their nearest neighbours and some compounds at random. Unmarked numbers belong to inactive results. Rule as the data show it: active = viability loss activity score above about 50%; inconclusive = no clear call, values can overlap the other calls; inactive = below about 35%.
# Assay: BJeLR cell viability loss, primary screen, luminescence, CellTiterGlo ATP (AID 2275);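 also: higher score means fewer live cells and less ATP luminescence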
# Conditions: BJeLR fibroblasts viability, 48 h, hits give high values, HRASV12, hTERT and SV40 LT/ST transformed, concentration not given here
row,SMILES,viability loss activity score
1,Cc1ccccc1OC1C(=O)N(CCc2ccc(F)cc2)C1c1ccc2c(c1)OCO2 (stereo not drawn),0.258%
2,O=C(NC1CCCC1)c1cc(-c2ccc(Br)cc2)on1,-5.17%
3,O=C(CCc1nc2sc3c(c2c(=O)[nH]1)CCCC3)NC1CCCC1,1.97%
4,COc1ccc(/C=C/C(=O)O[C@@H]2[C@@H](OC(=O)/C=C/c3ccc(OC)cc3)[C@H](C)O[C@@H](O[C@H]3[C@@H]4C=CO[C@@H](O[C@@H]5O[C@H](CO)[C@@H](O)[C@H](O)[C@H]5O)[C@@H]4[C@@]4(CO)O[C@@H]34)[C@@H]2OC(C)=O)cc1,-3.51%
5,Cc1ccccc1NC(=O)Nc1ccccc1N1CCCCC1,1.43%
6,COc1ccc(-n2nc(C(=O)NC3CCCC(C)C3C)c3c4ccccc4n(C)c3c2=O)cc1 (stereo not drawn),0.653%
7,CCOC(=O)c1c(C)n(C)c2ccccc12,1.79%
8,COc1cc(OC)cc(C2C(C#N)=C(N)OC(N)=C2C#N)c1,1.86%
9,O=C(NCCc1ccccc1)c1nnc(Cc2ccc(F)cc2)o1,-0.807%
10,CSc1c(CC(=O)Nc2ccc(C)cc2)[nH]c2ccccc12,1.08%
11,CCCCS(=O)CSc1nc(-c2ccc(OC)cc2)cc(-c2ccccc2)c1C#N (stereo not drawn),-8.8%
12,CCC(NCC(O)Cn1c2ccccc2c2ccccc21)C(=O)O (stereo not drawn),-1.06%
13,COc1ccc(S(=O)(=O)N(C)C[C@H]2Oc3ccc(NS(C)(=O)=O)cc3C(=O)N([C@H](C)CO)C[C@H]2C)cc1,4.8%
14,Cc1cc(C)n(-c2ccc(-n3cccc3/C=C(/C#N)S(=O)(=O)c3ccccc3)cc2)n1,1.25%
15,N=c1n(CC(=O)c2ccc(Cl)c(Cl)c2)c2ccccc2n1Cc1ccccc1,0.84%
16,CCCCn1c(-c2ccc(Br)cc2)nc2ccccc21,-1.15%
17,COc1cc2c(C(=O)N3CCN(c4ccccc4)CC3)cn(CC(C)C)c(=O)c2cc1OC,-11.1%
18,C[C@@H]1CN([C@@H](C)CO)C(=O)c2cccc(NC(=O)Nc3ccc(C(F)(F)F)cc3)c2O[C@@H]1CN(C)S(=O)(=O)c1ccc(F)cc1,-0.826%
19,CC[C@H]1CN2CCc3cc(OC)c(OC)cc3[C@@H]2C[C@@H]1C[C@H]1NCCc2cc(OC)c(OC)cc21,96.1% (active)
20,CCCCN(C)S(=O)(=O)c1ccc2c(c1)oc(=O)n2C,-1.52%
21,Cc1ccc(Cl)cc1N(C)C(=O)c1cc2c(-c3ccc(Cl)cc3)nn(C)c2s1,-0.32%
22,COc1cc(OC)c(N(C)C(=O)c2ccc3c(=O)n4c(nc3c2)CCCCC4)cc1Cl,4.36%

row,SMILES,viability loss activity score
1,CC(C)(C)c1ccc(/C=C/C(=O)NCCCn2ccnc2)cc1,0.598%
2,CCCN(CCC)Cc1c(O)ccc2c(=O)c(-c3ccccc3)coc12,3.33%
3,Nn1c(C(=O)N2CCCC2)nc2ccccc2c1=O,-0.611%
4,CC1=C(C(=O)OC2CC(C)CCC2C(C)C)C(c2ccc(Br)cc2)n2nnnc2N1 (stereo not drawn),-1.4%
5,CCN(CC)C(=O)Cn1cc(SCc2ccccc2)c2ccccc21,-2.18%
6,Cc1ccc(-n2cc(-c3ccccc3)c3c(NN4CCOCC4)ncnc32)cc1Cl,0.765%
7,COc1ccc(S(=O)(=O)Nc2cccc3c2O[C@@H](CN(C)Cc2ccc(-c4ccccc4)cc2)[C@H](C)CN([C@H](C)CO)C3=O)cc1,1.26%
8,Oc1ccc(CN2CCCC2)c2cccnc12,-4.68%
9,CCOc1ccc(NC(=O)Cn2c3c(c(-c4ccccc4)cc2=O)CCCC3)cc1,3.03%
10,Cc1noc(C)c1NC(=O)Nc1ccc2c(c1)C(=O)N([C@H](C)CO)C[C@H](C)[C@H](CN(C)Cc1ccc(-c3ccccc3)cc1)O2,-1.86%
11,COc1cc2c(c(OC)c1)C(c1ccccc1OC)CC(=O)N2 (stereo not drawn),0.526%
12,Cc1cccc[n+]1C/C=C\c1ccccc1,13.2%
13,CCC1=Nc2cc(C(=O)NCCCN3CCOCC3)ccc2Sc2ccc(Br)cc21,7.81%
14,CSc1nc(COc2ccc(C(C)(C)C)cc2)nc(-n2cccc2)c1C#N,-2.33%
15,CCc1ccc(NC(=O)NC(C)(C)C)cc1,-4.47%
16,COc1ccc(S(=O)(=O)NCCN2CCOCC2)cc1-c1nnc2c3ccccc3c(C)nn12,13.3%
17,CC1C=CCC2C(=O)N(c3cccc(Cl)c3)C(=O)C12 (stereo not drawn),0.408%
18,O=C(O)C1=NN(c2ccccc2)C(=O)/C1=C/c1cccs1,5.24%
19,Cc1ccc(S(=O)(=O)Nc2ccc3c(c2)C(=O)N([C@@H](C)CO)C[C@@H](C)[C@@H](CN(C)S(=O)(=O)c2ccc(C)cc2)O3)cc1,3.23%
20,Cn1c(Cc2nc(-c3cnccn3)no2)nnc1SCC(=O)Nc1ccc(Cl)cc1,-7.21%
21,C[C@@H]1CN([C@H](C)CO)C(=O)c2cc(NS(=O)(=O)c3cccs3)ccc2O[C@H]1CN(C)Cc1ccncc1,1.52%
